Drawing on PubChem BioAssay AID1508600 (Functional Genomics Laboratory (NCATS/FGL), 2020), this text covers z-score for 69 sequences.

About 3,700 (7%) of roughly 53,000 sequences were called active.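 The calls were made as follows: active = gene knockdowns whose robust z-score for IL-1 alpha signal is at least 2 or at most -2, so actives lie on both sides; inactive = the rest.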 The full list was thinned out, with actives kept by preference.

This assay is described as follows: Components of the Cytosolic LPS Sensing Pathway: Gene Identification via Genome-wide siRNA Screen.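 Also: robust z of the log signal after scaling to non-targeting control siRNA wells of the plate.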 Particulars: RAW264.7 macrophages, IL-1a HTRF, actives lie on both sides, screened at 100 nM (by protocol), cells primed 5 h with Pam3CSK4 first. The gist of the method:
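Three distinct siRNAs per gene were tested singly at 100 nM in RAW264.7 macrophages. Following Pam3CSK4 priming and 24 hour LipidA transfection, IL-1a secretion was read by HTRF.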
Consider CCAGGUUGAUGAUUUCAACTT against Tbcc, for which the z-score was -1.43 (inactive).

For GGGCAAUAAGAUGUACGUUTT against Eomes, the z-score is 3.24 (active).

GGGACACCUUCCGUAACUATT against Gcdh: the z-score was -0.832 (inactive).

Turning to GGUGAUCCAAGACUUCCAGTT against Actl6b, the z-score was 1.16 (inactive).

Regarding CCCAUACUGUCACUUUAAGTT against H2bc8, the z-score is -2.23 (active).

As to GCAUCUGCAUUUUUUGCUATT against Prox1, the z-score was 1.29 (inactive).

On to CCACAGCCAAAUGCACAAGTT against Platr26, for which the z-score was 0.31 (inactive).

Turning to GGAUGUGUUAUCGGUGCUCTT against Mup21, the z-score is -0.303 (inactive).

Regarding GGAUUACACACCUACGAUCTT against Taf10, the z-score is -1.63 (inactive).

As for GGCAACUGGAGAUGUGUGUTT against Lpgat1, the z-score is -0.361 (inactive).

Take CGAUAAGAACACCUAUAUUTT against Sf3b1: the z-score was -3.26 (active).

Turning to CCGAAAAUGUGGUAAAGUATT against Smg1, the z-score is 0.948 (inactive).

Take GGGUUUCGCUAGAACCAUUTT against Plekhg5: the z-score was -0.541 (inactive).

Turning to GGACAAGACUCUCAGUUCATT against Atpaf1, the z-score is 0.77 (inactive).

As to GGAGAAAGGAUUAUAGAUGTT against Klk7, the z-score was 0.202 (inactive).

As for GGGACUCGAGUUUCAUCUATT against Casc1, the z-score was 0.768 (inactive).

On to GGAUGGUCUUAGGAUUACGTT against Fgf15, for which the z-score is 2.04 (active).

GGACUUCUCCAUCCUGCUUTT against Alg1: the z-score is -0.542 (inactive).

With GGAGCUCUGGGACAAAUUCTT against Tbx20, the z-score is 1.34 (inactive).

With GGAAAUCCUCAGACAAAUGTT against Pdc, the z-score was 0.93 (inactive).

Regarding GGGAGAAUUUUUGUGCAAGTT against Capza3, the z-score was 0.437 (inactive).

As to GGCAGUUCAUGUUUAAAGATT against Fgfr1op2, the z-score was -0.381 (inactive).

GGACAGCAGUAAAUAUACUTT against Coq3: the z-score is 0.423 (inactive).

For the sequence GGCUUCUGGUACAUUAUUGTT against Lcn10, the z-score was -1.23 (inactive).

For GCUGUUUGAGGUCAUUCAUTT against Urb2, the z-score was 4.71 (active).

On to GGAUCGUGAGCUUCUAUUATT against Gask1a, for which the z-score was 0.434 (inactive).

Regarding CCAUCUACAAGUGUCCUUATT against Zfp276, the z-score was -0.632 (inactive).

For the sequence GGGCUGGGUCUUCAUAAUUTT against 6330549D23Rik, the z-score is 1.14 (inactive).

Regarding GUAUUGGAUACGAAGCAGATT against Defb2, the z-score is -0.154 (inactive).

For GCAAGCUACAUGCAUACAUTT against Zfp945, the z-score was 3.59 (active).

Regarding GGACCUUCGUGAGAAUUUCTT against Mst1, the z-score was 0.521 (inactive).

As to GACAAGAACCCGGAUAAUATT against Dnajb2, the z-score is -0.229 (inactive).

In the case of GGCCUGAACUUUUUAUUGATT against Olfr533, the z-score is -2.19 (active).

With GGGAUCCUUAUUUCAUACUTT against Olfr868, the z-score was 1.16 (inactive).

Consider GGUGCUACUCCAGAUUGACTT against Tbc1d13, for which the z-score was 0.63 (inactive).

Consider CCCAACUGACAUCUUCCUATT against Gzmb, for which the z-score is 2.86 (active).

With GCCGGAUCUAUUAAAGAAATT against Hdac2, the z-score is 0.134 (inactive).

Regarding GCAUGAUUACCAGAACCACTT against Fcgr2b, the z-score is 0.225 (inactive).

On to GGAUUGAAGUCCCUUUACUTT against Zdhhc16, for which the z-score was 2.27 (active).

For CCUCAUAGGCUUGACAAUUTT against Exoc2, the z-score is -0.0626 (inactive).

For the sequence GGUCAAACUGAAGAAGGAGTT against Slc7a7, the z-score is -1.24 (inactive).

GGUGUAUGCGUCACUAGAATT against Rxra: the z-score was 0.0162 (inactive).

Regarding CCCACAUAAAUAAGUUGGUTT against Olfr996, the z-score was -1.02 (inactive).

On to GGGAAGUUUCUUGAAGCACTT against Rfxank, for which the z-score is 0.103 (inactive).

Regarding “GGAGUUGAAUGGCUCUGGATT against Usp26”, the z-score is -2.11 (active).

In the case of CCAUAUGUAGCUAUGGUUATT against Cul2, the z-score is 0.741 (inactive).

Turning to GGAUCAUCUCCUCUACUCUTT against Olfr394, the z-score was -1.84 (inactive).

Regarding GGAACUCCUCAAACGAAGGTT against Bmp3, the z-score was 0.553 (inactive).

For GUAUGGAUGUGGAAGCCUCTT against Olfr1417, the z-score was -0.77 (inactive).

For GGCAUUCAUGACAAUGGCUTT against Rab1b, the z-score is -1.89 (inactive).

CCUCUUAUAUGCAUGUGGCTT against Olfr410: the z-score was -2.13 (active).

For the sequence GUCCUUCUCAUCAUGGGACTT against Sec61g, the z-score was -0.248 (inactive).

On to GGACCAAGGGUUCAUAGCATT against Wdr35, for which the z-score is -0.137 (inactive).

Regarding GGCAAUACGUAACAUGCCATT against Slc6a4, the z-score is -0.148 (inactive).

Regarding GGACAAAUUUCUUUUCCUUTT against Atp10a, the z-score is -0.448 (inactive).

As to CCGUAACCCAGAAAAUGUATT against Eva1a, the z-score is -2.01 (active).

As for CGAGCUUCGGAGGAAGUGATT against Zc3hav1l, the z-score is -0.743 (inactive).

As to GGCUAUCCUCUUUUACCAUTT against Dele1, the z-score is -0.374 (inactive).

As for GGCUAGAUGACAACCGCAUTT against Flrt1, the z-score was 1.13 (inactive).

As for GGUUUCCAUGGUAACGUGGTT against Tns1, the z-score was 2.24 (active).

For GGCAACCAGUCUCAUCAAUTT against Scgb1b27, the z-score is -0.927 (inactive).

With GCGCGAUAGAUUUUGUUUATT against Ier5l, the z-score is -0.427 (inactive).

As for GGGCUGCUGCUUAGCAAUCTT against Egln3, the z-score was -0.0783 (inactive).

GGCCUGGGAAGUGAACAAATT against Faah: the z-score is -0.721 (inactive).

As to GGAUCUUGAAGCCAAAUACTT against Ccdc127, the z-score was 2.56 (active).

In the case of GGAGGGCAGAUCUACGAUGTT against Aars, the z-score was 0.182 (inactive).

On to CGCGUUUCGUGUUUCAAAATT against Mus81, for which the z-score is -0.464 (inactive).

Consider GGUACAAACUCUCCCUAGATT against Ube2c, for which the z-score is -1.29 (inactive).

UGAUAUCGGAACAGAGAUGTT against Tbx15: the z-score was -0.467 (inactive).
